According to PubChem BioAssay AID588402 (Sanford-Burnham Center for Chemical Genomics, 2011):
Among all 1,600 compounds or so, about 1,100 (69%) were called active. The set was probably picked from earlier hits. Not all results are given here. Values without a mark were called inactive. No stated cut-off is given here; in the data, active means inhibition above about 50%; inactive means the rest.

These compounds were tested against Phospholipase A2 (Homo sapiens) (UniProt P04054) (assay: PLA2 enzyme inhibition, counter-screen for ATG4B inhibitor project, biochemical, single concentration, uHTS hits (AID 588402)). Conditions: purified PLA2, NBD-C6-HPC fluorescence, 45 min; at 8.33 µM; stronger effect = higher value.
Sequence of Phospholipase A2 (Homo sapiens) (P04054 whole entry, looked up): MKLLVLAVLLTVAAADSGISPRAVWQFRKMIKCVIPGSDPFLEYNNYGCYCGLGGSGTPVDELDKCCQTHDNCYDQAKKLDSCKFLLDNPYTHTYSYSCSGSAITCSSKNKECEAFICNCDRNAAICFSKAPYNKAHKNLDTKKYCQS

| SMILES | inhibition |
| --- | --- |
| O=C(/C=C/c1ccc(Cl)cc1)N1CCN(c2ccccc2[N+](=O)[O-])CC1 | 53% (active) |
| Cc1ccc(NC(=O)CC2S/C(=N/N=C3\CCCc4ccccc43)NC2=O)cc1 (stereo not given) | 60% (active) |
| CC(C)(C)c1ccc(OC2=CS(=O)(=O)c3ccccc32)cc1 | 55.9% (active) |
| Cc1ncc(CC(=O)n2cc(C(=O)c3cc(Cl)ccc3O)cn2)s1 | 84.3% (active) |
| COc1cccc(/C=N/Nc2ccc(S(=O)(=O)Nc3ccccc3C(=O)O)cc2[N+](=O)[O-])c1O | 56.1% (active) |
| CCOC(=O)c1c(-c2ccccc2)oc2cc(Br)c(O)c(C=O)c12 | 40.9% |
| O=C(NCc1ccccc1)[C@H]1C[C@@H]1[C@H](NP(=O)(c1ccccc1)c1ccccc1)c1ccccc1 | 79% (active) |
| Cc1cccc(C2c3[nH]c4ccccc4c3CCN2C(=O)c2cc(-c3cccn3C)n[nH]2)n1 (stereo not given) | 75.6% (active) |
| CC(C)(C)C1CCc2c(sc3nc(SCC(N)=O)nc(N)c23)C1 (stereo not given) | 47.6% |
| O=C(O)CCn1cc(/C=C/C(=O)c2ccc(Cl)cc2)c(-c2cccc(Br)c2)n1 | 43.2% |
| COc1ccc(/C=C2/SC(=O)N(CCCCCC(=O)Nc3ccccc3C(=O)O)C2=S)cc1 | 24.3% |
| CCc1cccc(C)c1N1C(=O)CN(Cc2ccccc2)C1=S | 92.4% (active) |
| CCc1ccc2c(c1)C(c1ccc([N+](=O)[O-])cc1)=NNC(c1ccccc1)=N2 | 24.1% |
| Cc1c(Cl)cccc1NC(=S)NCc1ccc2c(c1)OCO2 | 62.1% (active) |
| CCOc1ccc2c(c1)C(c1ccc(C)cc1)=NNC(c1ccc(C)cc1)=N2 | 74.7% (active) |
| COc1ccc(C)cc1S(=O)(=O)N(CC(=O)Nc1cccc([N+](=O)[O-])c1)c1ccc(C)cc1 | 86.6% (active) |
| COC(=O)N/N=C/c1cn(CCCOc2ccc(C)cc2)c2ccccc12 | 43% |
| CC(C)c1ccc2c(c1)c(SC(C)(C)C)c(CC(C)(C)C(=O)O)n2Cc1ccc(Cl)cc1 | 57.7% (active) |
| Oc1c(Cl)cc(Cl)c(Cl)c1Cc1c(O)c(Cl)cc(Cl)c1Cl | 82.7% (active) |
| COc1ccc(/C=C2/CCCc3ccccc3C2=O)cc1 | 53.3% (active) |

| SMILES | inhibition |
| --- | --- |
| Cc1cccc(C)c1N1CCN(S(=O)(=O)N2CCCCC2)CC1 | 54.3% (active) |
| COc1ccc(NC(=O)COc2ccc(C(=O)c3ccc(F)cc3)cc2)cc1S(N)(=O)=O | -4.37% |
| CC(=O)c1c(C)n(-c2ccc(N(C)C)cc2)c2ccc(OCC(N)=O)cc12 | 82.6% (active) |
| c1ccc(C2=Nc3cccc4cccc(c34)N2)cc1 | 58.5% (active) |
| CCc1ccccc1NC(=O)/C(=C/c1ccccc1)c1ccccc1 | 61.7% (active) |
| CCN1CCN(c2c(Cl)cccc2NC(=O)c2ccc(Br)o2)CC1 | 61.6% (active) |
| Cc1nc(SCC(=O)N2CCc3ccccc3C2)c2c(C)c(C)sc2n1 | 76.5% (active) |
| O=C1N=C(N2CCc3ccccc3C2)S/C1=C\c1ccc(O)cc1 | 23.3% |
| CC1(OC(=O)C2CCCC2)C(=O)C=C2C=C(c3ccc(C#N)cc3)OC=C2C1=O (stereo not given) | 66.5% (active) |
| COc1cccc(NC(=O)NCc2ccc(F)cc2)c1 | 52.3% (active) |
| Cc1c(Cl)c([N+](=O)[O-])nn1Cc1ccc(C(=O)N/N=C\c2cc(Cl)ccc2O)o1 | 72.6% (active) |
| COC(=O)c1c(NC(=O)COC(=O)[C@@H](NS(=O)(=O)c2ccccc2)C(C)C)sc2c1CCC2 | 81.7% (active) |
| Cc1c(Cl)cccc1NC(=O)Nc1ccc(C(=O)N2CCCC2)cc1 | 56.6% (active) |
| S=C(NCCc1ccccc1)NCc1ccccc1Cl | 54.4% (active) |
| CCCC1=Nc2cc(C(=O)NCc3ccco3)ccc2Sc2ccccc21 | 46.3% |
| Cc1ccc(C2=Nc3c(ccc4ccccc34)C(c3ccncc3)=NN2)cc1 | 68.7% (active) |
| CCOC(=O)c1c(C)[nH]c2c1-c1ccccc1C(=O)C2=O | -20.8% |
| FC(F)(F)Oc1ccc(NC(=S)NCc2ccccc2)cc1 | 47.2% |
| Cc1cccc(NC(=S)NCCc2ccc(Cl)cc2)c1C | 57.9% (active) |
| CCCc1[nH]nc2c1C(c1ccc(OC(=O)c3ccco3)cc1)C(C#N)=C(N)O2 (stereo not given) | 67.4% (active) |

| SMILES | inhibition |
| --- | --- |
| OC(CNCc1ccc(Cl)c(Cl)c1)c1ccccc1 (stereo not given) | 38.9% |
| Cc1ccc(N=C2NC(=O)/C(=C/C=C/c3ccco3)S2)cc1C | 36.4% |
| CC1CCN(C(=O)c2ccc(CSc3ccc(Cl)cc3)cc2)CC1 | 58.1% (active) |
| O=C(COC(=O)c1cc2c(s1)CCCC2)NCc1ccccc1Cl | 59.3% (active) |
| Cc1ccc(-c2cc(C(=O)N3CCc4ccccc4C3)no2)cc1 | 43.8% |
| Cc1c(Cl)c([N+](=O)[O-])nn1CCCC(=O)Nc1cc(Cl)ccc1Cl | 69.4% (active) |
| O=c1c2sccc2nc(SCc2cc(=O)n3ccccc3n2)n1-c1ccc(Br)cc1 | 51.5% (active) |
| Cc1c(NC(=S)NCc2ccc(F)cc2)cccc1[N+](=O)[O-] | 70.7% (active) |
| Cc1ccc(-n2c(SCC(=O)N/N=C/C=C/c3ccccc3[N+](=O)[O-])nc3ccccc3c2=O)cc1 | 40.7% |
| COc1ccc(Br)cc1C(=O)NC(=S)Nc1cc(-c2nc3ccccc3[nH]2)ccc1C | 74.1% (active) |
| Cc1ccc(CNC(=O)c2ccccc2CCc2ccccc2)cc1 | 45.9% |
| FC(F)(F)c1cccc(NC(=S)Nc2cccc(Cl)c2)c1 | 70.8% (active) |
| Cc1nc2ccccc2c(-c2ccccc2)c1C(=O)c1ccccc1 | 81.3% (active) |
| O=C(Nc1cccc(F)c1)NC1CCCc2ccccc21 (stereo not given) | 71.2% (active) |
| O=C(COC(=O)/C(=C/c1cccs1)c1cccs1)NCc1ccccc1Cl | 68.2% (active) |
| O=C1Nc2cc(Cl)c(Cl)cc2N(O)N1c1cc(Cl)cc(Cl)c1 | 39.8% |
| COc1ccc(/C=C2\CCc3ccccc3C2=O)c(OC)c1OC | 23.1% |
| Cc1cccc(C)c1N1C(=O)CN(Cc2ccccc2)C1=S | 90.3% (active) |
| Cc1ccc(Oc2cc(NC(=O)CCCn3nc(C)c([N+](=O)[O-])c3C)cc([N+](=O)[O-])c2)cc1 | 63% (active) |
| COc1cccc(CNc2nc(C(F)(F)F)nc3ccccc23)c1 | 63.6% (active) |
